The source of these data is PubChem BioAssay.

SMILES strings stand for the structures. Unmarked numbers belong to inactive results. For some of these results: Potency and affinity values are given separately. Calls of active or inactive are those of the source. Unless noted, no rule for the calls is given here.

Assay [1] in a line: antimalarial activity against Dd2 strain (AID 2302;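 active = growth inhibition above 50% at the single 2 µM test dose, taken to imply half-maximal potency below 2 µM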;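 also: 0% = DMSO untreated growth and 100% = chloroquine plus artemisinin killed control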). The settings on record: P. falciparum Dd2 in RBCs, LDH growth readout, 72 h; at 2 µM; stronger effect = higher value.
Assay [2] is described as follows: human hepatoma cell viability loss – ATP luminescence, cytotoxicity control for P. falciparum antimalarial project, primary screen (AID 2303;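 active = inhibition above 50%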;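 also: 0% = DMSO wells and 100% = digitonin-killed cells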). Particulars: HepG2 viability, 24-48 h, at 10 µM, stronger effect = higher value.
The target in assay [3] is L-lactate dehydrogenase (Plasmodium falciparum (isolate CDC / Honduras)) (UniProt Q27743). The experiment in a line: PfLDH activity inhibition – cell lysate, 3D7 strain, counter-screen for P. falciparum growth inhibition project (AID 2304).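 Also: 0% = vehicle and 100% = reference inhibitor.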 The settings on record: P. falciparum 3D7 crude extract, LDH APAD/NBT absorbance; at 2 µM; stronger effect = higher value. Background: Counterscreens check selectivity or assay interference.

The nature of assay [4]: inhibition of 3D7 malaria parasite growth – strain 3D7 (AID 2306).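 Also: 0% = DMSO wells and 100% = chloroquine plus artemisinin control wells.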 Particulars: P. falciparum 3D7 erythrocytic growth, LDH absorbance, 72 h; at 2 µM; stronger effect = higher value.
Assay [5] addresses Calcium-dependent protein kinase 1 (Plasmodium falciparum (isolate 3D7)) (UniProt P62344). The experiment in a line: PfCDPK1 kinase inhibitors, biochemical, TCAMS library (AID 1159585; cut-off not given, nearly all actives have IC50 up to about 0.98 µM;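 also: inhibitors leave more ATP so luminescence rises with inhibition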). The settings on record: recombinant PfCDPK1, Kinase-Glo ATP depletion luminescence. A general note: Kinase-Glo reads ATP consumption through a luciferase reaction.
Assay [6] addresses Plasmodium falciparum protein kinase 6 (PK6, PF3D7_1337100) (UniProt Q8IDW1). The assay can be described thus: PfPK6 kinase inhibitors, biochemical, TCAMS library (AID 1159586). The settings on record: recombinant PfPK6, Kinase-Glo ATP depletion luminescence.
The target in assay [7] is Protein kinase 7 (PK7), Plasmodium falciparum 3D7 (PF3D7_0213400) (UniProt Q7YTF7). The experiment in a line: inhibition of Plasmodium PK7 catalytic activity – biochemical, TCAMS antimalarial set, Kinase-Glo luminescence (AID 1159587). The settings on record: recombinant PfPK7, Kinase-Glo ATP depletion luminescence.
Assay [8] has as its target Calcium-dependent protein kinase 4 (Plasmodium falciparum (isolate 3D7)) (UniProt Q8IBS5). The assay can be described thus: PfCDPK4 kinase inhibitors, biochemical, TCAMS library (AID 1159588; cut-off not given, nearly all actives have IC50 up to about 0.91 µM). The settings on record: recombinant PfCDPK4, Kinase-Glo ATP depletion luminescence.

Calcium-dependent protein kinase 1 (Plasmodium falciparum (isolate 3D7)), sequence (P62344 whole entry, looked up): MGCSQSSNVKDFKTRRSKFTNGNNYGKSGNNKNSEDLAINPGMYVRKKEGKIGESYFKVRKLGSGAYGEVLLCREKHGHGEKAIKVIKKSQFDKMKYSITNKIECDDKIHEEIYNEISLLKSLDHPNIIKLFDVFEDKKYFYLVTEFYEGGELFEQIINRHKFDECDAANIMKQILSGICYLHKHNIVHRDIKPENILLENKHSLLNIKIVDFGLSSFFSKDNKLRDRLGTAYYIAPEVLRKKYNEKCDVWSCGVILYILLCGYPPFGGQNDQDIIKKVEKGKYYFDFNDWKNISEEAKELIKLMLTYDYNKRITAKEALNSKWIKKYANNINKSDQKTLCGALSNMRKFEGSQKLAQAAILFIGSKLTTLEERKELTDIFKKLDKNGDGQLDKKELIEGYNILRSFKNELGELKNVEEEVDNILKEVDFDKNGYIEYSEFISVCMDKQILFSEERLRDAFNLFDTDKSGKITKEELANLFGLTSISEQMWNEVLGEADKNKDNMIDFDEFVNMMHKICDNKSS
Plasmodium falciparum protein kinase 6 (PK6, PF3D7_1337100), sequence (Q8IDW1 1-305): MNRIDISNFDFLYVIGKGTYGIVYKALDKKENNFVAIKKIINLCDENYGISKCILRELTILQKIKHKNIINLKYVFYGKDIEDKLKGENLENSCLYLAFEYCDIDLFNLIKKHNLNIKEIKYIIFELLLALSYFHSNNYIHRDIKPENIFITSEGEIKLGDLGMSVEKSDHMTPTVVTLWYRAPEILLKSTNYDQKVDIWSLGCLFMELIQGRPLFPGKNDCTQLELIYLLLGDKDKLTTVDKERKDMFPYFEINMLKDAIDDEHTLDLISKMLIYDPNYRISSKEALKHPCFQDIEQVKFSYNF
Protein kinase 7 (PK7), Plasmodium falciparum 3D7 (PF3D7_0213400), sequence (Q7YTF7 1-343): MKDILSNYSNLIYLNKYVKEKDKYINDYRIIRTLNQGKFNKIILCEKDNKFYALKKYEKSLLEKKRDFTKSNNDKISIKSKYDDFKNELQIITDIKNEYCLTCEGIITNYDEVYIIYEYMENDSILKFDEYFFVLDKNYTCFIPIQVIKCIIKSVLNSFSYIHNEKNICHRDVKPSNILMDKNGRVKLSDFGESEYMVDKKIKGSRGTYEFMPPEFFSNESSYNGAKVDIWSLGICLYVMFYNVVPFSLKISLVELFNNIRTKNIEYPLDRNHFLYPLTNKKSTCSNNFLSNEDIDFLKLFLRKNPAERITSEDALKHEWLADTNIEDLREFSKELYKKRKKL
L-lactate dehydrogenase (Plasmodium falciparum (isolate CDC / Honduras)), sequence (Q27743 whole entry, looked up): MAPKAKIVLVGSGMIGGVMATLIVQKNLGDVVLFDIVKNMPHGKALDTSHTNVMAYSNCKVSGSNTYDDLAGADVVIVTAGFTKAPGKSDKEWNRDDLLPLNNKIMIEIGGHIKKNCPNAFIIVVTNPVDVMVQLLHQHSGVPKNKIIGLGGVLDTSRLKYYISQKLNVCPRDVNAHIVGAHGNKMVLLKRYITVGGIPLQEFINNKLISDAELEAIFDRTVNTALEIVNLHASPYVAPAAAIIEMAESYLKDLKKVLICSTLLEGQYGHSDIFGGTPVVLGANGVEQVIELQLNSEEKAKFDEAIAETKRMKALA
Calcium-dependent protein kinase 4 (Plasmodium falciparum (isolate 3D7)), sequence (Q8IBS5 whole entry, looked up): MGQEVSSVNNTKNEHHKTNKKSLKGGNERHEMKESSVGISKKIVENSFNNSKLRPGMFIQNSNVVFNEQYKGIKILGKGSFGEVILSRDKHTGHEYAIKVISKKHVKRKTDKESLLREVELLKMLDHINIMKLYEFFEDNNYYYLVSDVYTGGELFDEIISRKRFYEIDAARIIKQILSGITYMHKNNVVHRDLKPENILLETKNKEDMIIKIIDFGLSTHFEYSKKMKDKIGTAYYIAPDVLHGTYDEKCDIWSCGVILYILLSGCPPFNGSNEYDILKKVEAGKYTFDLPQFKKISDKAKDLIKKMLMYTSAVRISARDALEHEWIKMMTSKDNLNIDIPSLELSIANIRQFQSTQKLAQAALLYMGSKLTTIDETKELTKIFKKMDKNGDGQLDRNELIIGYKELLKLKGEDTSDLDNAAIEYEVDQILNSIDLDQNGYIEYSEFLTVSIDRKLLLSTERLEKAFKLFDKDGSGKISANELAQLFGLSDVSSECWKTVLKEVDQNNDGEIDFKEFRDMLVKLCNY

Regarding `COc1ccc2nccc(N3CCC(CCNCc4ccc5c(n4)NC(=O)CS5)CC3)c2c1`, the growth inhibition in assay [1] is 86% (active); in assay [4], 101% (active). The results for the inhibition in assay [2] and in assay [3] were 55% (active) and -1%, respectively. In addition, the result in assay [5], in assay [6], in assay [7] and in assay [8] was inactive.
On to `O=C(c1ccco1)N1CCN(c2nc(-c3ccc(Cl)cc3)nc3ccccc23)CC1`, for which the growth inhibition in assay [1] is 91% (active); in assay [4], 96% (active). In addition, the inhibition – broadly, the relative decrease from the control value, in per cent – in assay [2] is 13%; in assay [3], 5%. For the same compound, the outcome in assay [5], in assay [6], in assay [7] and in assay [8] was inactive.
For `Cc1cccc2[nH]c(-c3ccc(-c4ccc(CN5CCN(CCO)CC5)cc4)s3)nc12`, the growth inhibition in assay [1] is 47%; in assay [4] it was 92% (active). For the same compound, the inhibition in assay [2] is 34%; in assay [3] it was 0%. Besides, the outcome in assay [5], in assay [6], in assay [7] and in assay [8] was inactive.
For the compound `N#CN1CC[C@@H](NS(=O)(=O)Cc2ccc(Cl)c(Cl)c2)C1`, the growth inhibition in assay [1] and in assay [4] was 94% (active) in each case. The inhibition is 13% in assay [2] and -3% in assay [3]. The outcome in assay [5], in assay [6], in assay [7] and in assay [8] was inactive.
`CCN(CCCN1CCCCC1)c1cc(C)nc(Nc2cccc(OC(F)(F)F)c2)n1`: the growth inhibition in assay [1] is 99% (active); in assay [4], 102% (active). Further, the inhibition in assay [2] was 32%; in assay [3], -2%. Also, the result in assay [5], in assay [6], in assay [7] and in assay [8] was inactive.
Take `Nc1c2ccccc2nc2ccc(-c3ccccc3)cc12`: the results for the growth inhibition in assay [1] and in assay [4] were 99% (active) and 101% (active), respectively. Moreover, the inhibition in assay [2] is 100% (active); in assay [3], 2%. Besides, the outcome in assay [5], in assay [6], in assay [7] and in assay [8] was inactive.
Consider `Fc1ccc2[nH]c3c(NCCCN4CCOCC4)ncnc3c2c1`, for which the values for the growth inhibition in assay [1] and in assay [4] were 2% and 98% (active), respectively. Moreover, the results for the inhibition in assay [2] and in assay [3] were 14% and -4%, respectively. Besides, the result in assay [5], in assay [6], in assay [7] and in assay [8] was inactive.
As to `Nc1nc(N)c2c(CCc3ccc4ccccc4c3)cccc2n1`, the growth inhibition in assay [1] is 6%; in assay [4] it was 102% (active). The figures for the inhibition in assay [2] and in assay [3] were 56% (active) and -2%, respectively. The outcome in assay [5], in assay [6], in assay [7] and in assay [8] was inactive.
Turning to `CCOC(=O)c1sc(C(C)Nc2ccccc2)nc1-c1ccccc1` (centres undefined), the growth inhibition was 91% (active) in assay [1] and 95% (active) in assay [4]. Further, the inhibition in assay [2] was -8%; in assay [3], 5%. Besides, the outcome in assay [5], in assay [6], in assay [7] and in assay [8] was inactive.
Consider `CN(Cc1ccc(C#N)cc1)C1CCN(c2cc(NC(=O)c3cccc(F)c3)ccn2)CC1`, for which the growth inhibition is -9% in assay [1] and 83% (active) in assay [4]. Moreover, the inhibition in assay [2] is 9%; in assay [3], -2%. In addition, the result in assay [5], in assay [6], in assay [7] and in assay [8] was inactive.
For `CCOC(=O)c1c(CN(CC)CC)n(-c2ccccc2)c2cc(Br)c(O)cc12`, the growth inhibition in assay [1] was 46%; in assay [4], 93% (active). Moreover, the inhibition was 14% in assay [2] and -5% in assay [3]. The outcome in assay [5], in assay [6], in assay [7] and in assay [8] was inactive.
For the compound `COc1ccc2ncc(F)c([C@H](O)CN3CCC(NCc4ccc5c(c4)NC(=O)CO5)CC3)c2c1`, the figures for the growth inhibition in assay [1] and in assay [4] were 101% (active) and 102% (active), respectively. Moreover, the figures for the inhibition in assay [2] and in assay [3] were 16% and -1%, respectively. The result in assay [5], in assay [6], in assay [7] and in assay [8] was inactive.
As for `CC(C)(C)c1cc(C(=O)N2CCN(c3nccnc3C#N)CC2)n(Cc2ccccc2)n1`, the results for the growth inhibition in assay [1] and in assay [4] were 93% (active) and 100% (active), respectively. Also, the inhibition in assay [2] is -11%; in assay [3] it was -9%. Besides, the result in assay [5], in assay [6], in assay [7] and in assay [8] was inactive.
With `COc1cc(OC)nc(C(Sc2ccc(NC(=O)c3cccs3)cc2)c2ccccc2)n1` (centres undefined), the growth inhibition in assay [1] is 96% (active); in assay [4], 97% (active). Besides, the inhibition is 7% in assay [2] and -1% in assay [3]. Further, the result in assay [5], in assay [6], in assay [7] and in assay [8] was inactive.
For the compound `O=C(NCc1cccc(C(F)(F)F)c1)C1CCCN(C(=O)c2ccc(O)c(-c3ccc(Cl)c(Cl)c3)c2)C1` (centres undefined), the results for the growth inhibition in assay [1] and in assay [4] were 32% and 94% (active), respectively. For the same compound, the figures for the inhibition in assay [2] and in assay [3] were 1% and 6%, respectively. Also, the result in assay [5], in assay [6], in assay [7] and in assay [8] was inactive.
Take `O=C(Oc1ccc(Cl)cc1C(=O)Nc1ccc([N+](=O)[O-])cc1Cl)c1ccccc1`: the growth inhibition in assay [1] is 19%; in assay [4] it was 97% (active). Also, the inhibition in assay [2] was 88% (active); in assay [3] it was 3%. Also, the result in assay [5], in assay [6], in assay [7] and in assay [8] was inactive.
As for `COc1cccc(CC(=O)N2CCC(n3c(C)nc4ccc(C)cc43)CC2)c1`, the results for the growth inhibition in assay [1] and in assay [4] were 99% (active) and 100% (active), respectively. In addition, the figures for the inhibition in assay [2] and in assay [3] were 1% and -2%, respectively. For the same compound, the result in assay [5], in assay [6], in assay [7] and in assay [8] was inactive.
For `Cc1noc(-c2ccc(N3CCC(C(=O)N4CCN(C(C)C)CC4)CC3)cc2)n1`, the growth inhibition in assay [1] was -2%; in assay [4], 95% (active). Also, the inhibition was -12% in assay [2] and -5% in assay [3]. Moreover, the result in assay [5], in assay [6], in assay [7] and in assay [8] was inactive.
On to `O=C(Nc1ccc(C(=O)OCC2CCCCC2)cc1)N[C@@H](Cc1ccc(O)cc1)C(=O)NC1CCN(Cc2ccc(O)cc2)C1` (some centres undefined), for which the figures for the growth inhibition in assay [1] and in assay [4] were -4% and 91% (active), respectively. For the same compound, the inhibition in assay [2] was 6%; in assay [3], -1%. Further, the outcome in assay [5], in assay [6], in assay [7] and in assay [8] was inactive.
Turning to `Cc1cc(NCCc2ccccc2)nc(/N=C(\N)Nc2ccc(Cl)cc2)n1`, the results for the growth inhibition in assay [1] and in assay [4] were 100% (active) and 102% (active), respectively. In addition, the inhibition was 7% in assay [2] and 4% in assay [3]. Besides, the outcome in assay [5], in assay [6], in assay [7] and in assay [8] was inactive.
On to `CC(O)C1CCCCN1C(=O)c1cccc(-c2cccc(-c3nc4ccccc4[nH]3)c2)c1` (centres undefined), for which the growth inhibition is 76% (active) in assay [1] and 99% (active) in assay [4]. Moreover, the inhibition in assay [2] was 20%; in assay [3], -4%. In addition, the outcome in assay [5], in assay [6], in assay [7] and in assay [8] was inactive.
As for `OCCOCn1cnc2cnc(N[C@H]3OC[C@H](O)[C@@H](O)[C@@H]3O)nc21`, the figures for the growth inhibition in assay [1] and in assay [4] were -2% and 82% (active), respectively. In addition, the inhibition is 42% in assay [2] and 0% in assay [3]. For the same compound, the outcome in assay [5], in assay [6], in assay [7] and in assay [8] was inactive.
With `COc1ccc2nccc([C@@H](O)CN3CCC(NCc4ccc5c(c4)NC(=O)CS5)CC3)c2c1`, the growth inhibition in assay [1] was 36%; in assay [4], 102% (active). Also, the inhibition in assay [2] is -4%; in assay [3], -1%. Moreover, the outcome in assay [5], in assay [6], in assay [7] and in assay [8] was inactive.
